Measured values as given in PubChem BioAssay (NCATS).
Values joined by “and” are separate entries in the source; they are usually repeats but may differ in a detail not shown here. Equal values may be shown once. Results filed as inconclusive are left out. Active and inactive are the calls of the source. Unless noted, calls follow the shape of the dose curve; as a rule, active = well fitted curve in the direction sought with a large enough effect; inconclusive = small, poorly fitted or top-dose-only effect, or another doubt; inactive = no such curve, though single readings can be large; an effect the other way counts as inactive or inconclusive.

Assays:
[1] = Cell Viability - MRC5 (AID 434; calls by dose curve;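 also: potency is read from the fitted curve at half-maximal effect; cells exposed to compound for 40 hours at 37 °C; potency reflects cytotoxicity seen as loss of intracellular ATP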); conditions: MRC5 lung fibroblast viability, qHTS
In short: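 ATP luminescence read-out (CellTiter-Glo, 20 min RT) after 40 hr, 37 °C compound exposure of 1500 MRC5 cells/well. Data normalized to DMSO (basal) and 100 uM tamoxifen (100% inhibition); AC50 from standard Hill equation.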

[2] = Cell Viability - HUV-EC-C (AID 542); conditions: HUV-EC-C endothelial cell viability, qHTS; series mostly up to 92.2 µM;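 also: cells exposed to compound for 40 hours; % is scaled to controls: 0 for no effect and ±100 for the full control effect; nearly all actives have a fitted effect of over 35% in size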
In short: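 Cells were seeded at 1000 per well and incubated 5 hr at 37 °C before compound addition. After 40 hr at 37 °C, CellTiter-Glo reagent was added for 20 min and luminescence read. AC50 values came from Hill-equation modelling.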

[3] = Cell Viability - Mesenchymal (AID 546); conditions: mesenchymal cells viability, qHTS; series mostly up to 91.7 µM;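 also: cells exposed to compound for 40 hours before reading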
In short: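 Human renal mesenchymal cells (glomerulus-derived), 1000 cells/well, 5 hr 37 °C pre-incubation; compound 40 hr, 37 °C; CellTiter-Glo, 20 min RT; luminescence; AC50 via Hill equation.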

[4] = Cellular Toxicity (caspase-3) Jurkat (AID 655); conditions: Jurkat caspase-3 activation, luminescence; caspase-3 activation: at 92.2 µM (top of the series), DMSO = 0%, tamoxifen = 100%;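 also: cells exposed to compound for 16 h at 37 °C before reading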
In short: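 Jurkat cells (5000/well) in complete medium exposed 16 h at 37 C; caspase-3/7 activity read by Caspase-Glo luminescence after 20 min at room temperature. Normalized to DMSO and 100 uM tamoxifen; AC50 from Hill fits.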

[5] = Cellular Toxicity (caspase-3) BJ (AID 658); conditions: BJ fibroblasts, luminescence, normalized: DMSO 0%, staurosporine 100%; series mostly up to 91.7 µM
In short: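 qHTS, BJ fibroblasts, 1000 cells/well; 5 hr preincubation, 16 hr compound, 37 °C; Caspase-Glo 3/7 reagent, 1 hr RT; luminescence. DMSO = 0%, 10 uM staurosporine = 100%. Hill-equation AC50.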

[6] = Cellular Toxicity (caspase-3) SK-N-SH (AID 661); conditions: SK-N-SH caspase-3 activation, qHTS; series mostly up to 91.7 µM
In short: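 Cells were seeded and incubated 5 hr at 37 °C, dosed with compound over a concentration range for 16 hr, then given Caspase-Glo 3/7 reagent for 1 hr at room temperature before luminescence reading.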

[7] = Cellular Toxicity (caspase-3) H-4-II-E (AID 663); conditions: H-4-II-E rat hepatoma; Potency: caspase-3 activation; series mostly up to 92.2 µM;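 also: cells exposed to compound for 16 hr before readout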
In short: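 H-4-II-E rat hepatoma, 1500 cells/well, 5 hr settle at 37 °C; compound 16 hr, 37 °C, complete medium; Caspase-Glo 3/7, 20 min RT; luminescence. DMSO = 0%, 100 uM tamoxifen = 100%; Hill-equation AC50.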

[8] = Cellular Toxicity (caspase-3) Hek293 (AID 664); conditions: HEK293 caspase-3 activation, DMSO = 0%, 100 µM tamoxifen = 100%; at 92.2 µM (top of the series);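 also: cells exposed to compound for 16 h at 37 °C before readout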
In short: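 qHTS, HEK293 (human embryonic kidney), 16 h cpd exposure in complete medium. Caspase-3/7 activation = luminescence increase; normalized to DMSO/100 uM tamoxifen; Hill-fit AC50.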

[9] = Cellular Toxicity (caspase-3) N2a (AID 665); conditions: N2a cells, luminescence, normalized: DMSO 0%, 10 µM staurosporine 100%; series mostly up to 92.2 µM;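 also: compound exposure lasted 16 h at 37 °C before readout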
In short: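 Caspase-3/7 activation, measured as increased luminescence from aminoluciferin release, is quantified in mouse N2a cells exposed to compounds for 16 h. Values are normalized to DMSO and 10 uM staurosporine, with AC50 derived by Hill modelling.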

[10] = Cellular Toxicity (caspase-3) Renal Proximal Tubule (AID 667); conditions: renal proximal tubule cells; series mostly up to 91.7 µM;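 also: cells exposed to compound for 16 hours at 37 °C before detection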
In short: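 Freshly isolated primary rat kidney proximal tubule cells, 1000/well, treated 16 hr at 37 °C, then Caspase-Glo 3/7 luminescence after 1 hr. Normalized to DMSO and 10 uM staurosporine; AC50 from Hill fit.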

[11] = MultiTox-Fluor Cytotoxicity Assay - LYMP1-003 - Dead Cells (AID 961); conditions: LYMP1-003 lymphoblastoid cells, dead-cell protease fluorescence; series mostly up to 92.2 µM; also: nearly all actives have a fitted effect of over 70% in size
In short: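 Dead-cell protease release, detected as bis-AAF-R110 fluorescence at 485/520 nm, was measured in LYMP1-003 cells after 16 h compound treatment at 37 C. AC50 values came from Hill-modeled qHTS curves normalized to DMSO (0%) and 15 uM tetraoctylammonium bromide (100%).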

[12] = MultiTox-Fluor Cytotoxicity Assay - LYMP1-003 - Live Cells (AID 962); conditions: LYMP1-003 lymphoblastoid cells, MultiTox-Fluor live-cell protease fluorescence; series mostly up to 92.2 µM;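 also: cells exposed to compound for 16 hours at 37 °C; 0% = DMSO only and full loss = 92 µM tetraoctylammonium bromide; cytotoxic hits lower the live-cell protease signal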
In short: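 Acute cytotoxicity is scored as a drop in live-cell protease activity in human lymphoblastoid LYMP1-003 cells after 16 hr compound exposure at 37 C. AC50 values come from Hill-equation modelling of concentration-response data.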

[13] = Cell Viability - LYMP2-013 (AID 970); conditions: LYMP2-013 lymphoblastoid cells viability; series mostly up to 92.2 µM;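 also: cells exposed to compound for 24 h at 37 °C; 0% = DMSO only and full inhibition = tetraoctylammonium bromide control; nearly all actives have a fitted effect of over 55% in size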
In short: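 Cytotoxicity is scored as a concentration-dependent drop in intracellular ATP in human lymphoblastoid cells after 24 hr compound exposure at 37 C. ATP is quantified by luciferase luminescence, and AC50 values come from Hill-equation modeling.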

[14] = target: Peroxisome proliferator-activated receptor gamma (Homo sapiens) (UniProt P37231); test: qHTS assay for small molecule agonists of peroxisome proliferator-activated receptor gamma signaling (AID 588536; active = well fitted curve in the direction sought with a large enough effect in the signal ratio, with a control signal flat, not every such curve was filed as active; the % refers to the signal ratio;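 also: 0% = DMSO basal wells and 100% = rosiglitazone at 2 µM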); conditions: HEK293 PPARg-UAS-bla, beta-lactamase ratio, 16 h, percent of rosiglitazone response, DMSO as zero; series mostly up to 76.7 µM
Peroxisome proliferator-activated receptor gamma (Homo sapiens), sequence (P37231 whole entry, looked up): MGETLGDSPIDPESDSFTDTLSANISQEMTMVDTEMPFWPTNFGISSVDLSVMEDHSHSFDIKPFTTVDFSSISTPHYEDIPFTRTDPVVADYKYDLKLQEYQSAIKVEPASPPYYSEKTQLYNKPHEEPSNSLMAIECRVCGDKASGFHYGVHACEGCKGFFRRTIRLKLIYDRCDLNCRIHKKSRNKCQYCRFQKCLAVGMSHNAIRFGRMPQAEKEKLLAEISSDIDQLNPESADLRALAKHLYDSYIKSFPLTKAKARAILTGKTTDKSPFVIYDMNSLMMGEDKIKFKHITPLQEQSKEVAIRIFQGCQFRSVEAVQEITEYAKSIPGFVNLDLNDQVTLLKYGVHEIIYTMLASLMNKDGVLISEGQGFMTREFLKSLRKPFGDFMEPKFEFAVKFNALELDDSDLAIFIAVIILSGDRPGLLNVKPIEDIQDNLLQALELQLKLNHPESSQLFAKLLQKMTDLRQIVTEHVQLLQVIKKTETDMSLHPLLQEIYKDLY
In short: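 This is an agonist-mode beta-lactamase reporter assay in HEK293 PPAR-gamma-UAS-bla cells with 1% charcoal/dextran FBS. Compound titrations ran 16 h at 37 C before CCF4 detection. EC50 and efficacy are Hill fits scaled to 2 uM rosiglitazone (100%) and DMSO basal.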

[15] = qHTS assay for environmental chemicals that activate the Aryl hydrocarbon Receptor (AhR) signaling pathway (AID 651777); conditions: 1A2-DRE human hepatoma cells, luciferase, 24 h; activation: active compounds read high; also: % of control where 0% means no effect; nearly all actives have a fitted effect of over 15% in size
In short: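 AhR activation is scored as a rise in luciferase from a stable DRE–CYP1A2 promoter construct in human hepatoma cells. Treatment lasts 24 hr at 37 C; detection uses One-Glo after 30 min at room temperature.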

[16] = qHTS assay for cell viability of HEK293 cells (AID 743288); conditions: ATP luminescence (CellTiter-Glo), 18 h, active compounds read low; also: % is scaled to controls: 0 for no effect and ±100 for the full control effect; nearly all actives have a fitted effect of over 50% in size
In short: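 Steps: plate 2,000 parental HEK293 cells per well; incubate ≥5 h, 37 C; add compounds in DMSO; incubate 18 h, 37 C; add CellTiter-Glo; wait 30 min at room temperature; read luminescence.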

[17] = qHTS assay for cell viability of the p53RE-bla HCT-116 cell line (AID 743292); conditions: p53RE-bla HCT-116 viability, ATP luminescence, 16 h; series mostly up to 95 µM; also: % is scaled to controls: 0 for no effect and ±100 for the full control effect; nearly all actives have a fitted effect of over 55% in size
In short: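 Quantitative high-throughput format: compounds in DMSO were pinned onto p53RE-bla HCT-116 cells (4,000/well) and incubated 16 h at 37 C. Total intracellular ATP, read by CellTiter-Glo luminescence, reflects viable cell number.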

[18] = target: Nuclear receptor subfamily 1 group I member 2 (Rattus norvegicus) (UniProt Q9R1A7); test: qHTS assay for small molecule activators of the rat pregnane X receptor (rPXR) signaling pathway (AID 651751; call rule not given here; also: 0% is about no effect); conditions: rPXR reporter cells, luciferase (One-Glo), 24 h
Nuclear receptor subfamily 1 group I member 2 (Rattus norvegicus), sequence (Q9R1A7 whole entry, looked up): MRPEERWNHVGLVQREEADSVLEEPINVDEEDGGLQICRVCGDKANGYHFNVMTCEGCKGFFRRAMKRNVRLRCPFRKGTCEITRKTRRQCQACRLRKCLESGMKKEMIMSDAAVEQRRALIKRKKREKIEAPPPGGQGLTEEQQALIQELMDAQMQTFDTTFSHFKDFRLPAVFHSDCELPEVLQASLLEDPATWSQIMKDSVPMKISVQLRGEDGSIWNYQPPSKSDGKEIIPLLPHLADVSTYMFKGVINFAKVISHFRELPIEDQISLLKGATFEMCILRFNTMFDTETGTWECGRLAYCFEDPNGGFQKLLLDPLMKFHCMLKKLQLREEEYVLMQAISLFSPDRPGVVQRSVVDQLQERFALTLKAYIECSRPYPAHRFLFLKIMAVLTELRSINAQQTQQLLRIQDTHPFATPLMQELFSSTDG

[19] = target: Mitogen-activated protein kinase 10 (Mus musculus) (UniProt Q61831); test: JNK3 AlphaScreen Assay (AID 530; active = well fitted curve in either direction with a large enough effect, not every such curve was filed as active;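 also: kinase came from lysate of stimulated human HepG2 cells; signal reports phosphorylation of biotinylated GST-cJun 1-79 at Ser73 with 10 µM ATP; % is scaled to controls: 0 for no effect and ±100 for the full control effect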); conditions: JNK3 lysate, c-Jun phosphorylation; series mostly up to 57.1 µM
In short: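 Activity was read by AlphaScreen after JNK3-containing HepG2 lysate (cytokine pre-activated) phosphorylated biotinylated GST-cJun with 10 uM ATP at room temperature. Phospho-Ser73 cJun antibody with Protein-A acceptor beads provided detection.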

[20] = Cellular Toxicity (caspase-3) HepG2 (AID 654); conditions: HepG2 caspase-3 activation, luminescence, 0% = DMSO only, 100% = tamoxifen; series mostly up to 92.2 µM;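 also: cells exposed to compound for 16 hours before reading; 0% = DMSO alone and 100% = caspase signal from 100 µM tamoxifen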
In short: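 Caspase 3/7 activation in HepG2 is measured as rising luminescence after a 16 hr treatment at 37 °C. Values are scaled between DMSO basal and 100 uM tamoxifen, and AC50 is fitted with the Hill equation.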

Oc1cccc(Cl)c1Cl
inactive: Potency [1] > 92 µM | Potency [2] | Potency [3] | caspase-3 activation [4] 0.319% | outcome [5] | Potency [6] | Potency [7] | caspase-3 activation [8] 0.0996% | outcome [9] | outcome [10] | Potency [11] | outcome [12] | Potency [13] | outcome [14] | activation [15] 0.0475% | max response [16] -3.83% | Potency [17] | max response [18] -2.09%

O=C(O)C(Cl)Br (stereo not drawn)
inactive: Potency [19] | Potency [2] | outcome [20] | caspase-3 activation [4] -0.427% | Potency [6] | Potency [7] | caspase-3 activation [8] 0.0973% | Potency [11] | Potency [13] | outcome [14] | activation [15] 0.968% | max response [16] 6.83% | Potency [17] | max response [18] -1.1%

Clc1cccc(Cl)c1Cl
inactive: Potency [1] > 92 µM | Potency [2] | Potency [3] | outcome [20] | outcome [5] | Potency [6] | Potency [7] | caspase-3 activation [8] -0.313% | outcome [10] | Potency [13] | outcome [14] | activation [15] -1.51% and 0.659% | max response [16] -5.25% and -0.775% | Potency [17] | max response [18] -2.59% and 0.772%

N#C/C(N)=C(/N)C#N
inactive: Potency [3] | outcome [20] | caspase-3 activation [4] 1.12% | outcome [5] | Potency [6] | Potency [7] | caspase-3 activation [8] -2.4% | outcome [9] | outcome [10] | Potency [11] | outcome [12] | outcome [14] | activation [15] 0.971% | Potency [17] | max response [18] -1.96%

COC(=O)Nc1nc2ccccc2[nH]1
inactive: Potency [19] | outcome [20] | outcome [5] | Potency [6] | caspase-3 activation [8] -4.59% | outcome [9] | outcome [10] | Potency [11] | outcome [12] | Potency [13] | outcome [14] | activation [15] 7.05% | max response [16] -9.84% and -19.2% | Potency [17]

O=[N+]([O-])c1ccc2c3c(cccc13)CC2
inactive: Potency [19] | Potency [2] | Potency [3] | caspase-3 activation [4] 0.699% | outcome [5] | Potency [7] | caspase-3 activation [8] 1.65% | outcome [9] | Potency [11] | outcome [12] | Potency [13] | outcome [14] | max response [16] -14% and -2.65% | Potency [17]

Oc1cccc(Cl)c1
inactive: Potency [19] | Potency [2] | Potency [3] | outcome [20] | caspase-3 activation [4] 0.0873% | outcome [5] | Potency [6] | outcome [9] | outcome [10] | Potency [11] | outcome [12] | Potency [13] | outcome [14] | activation [15] -0.063% | max response [16] 0.616% | Potency [17] | max response [18] 1.59%

Nc1cc(Cl)cc(C(=O)O)c1Cl
inactive: Potency [1] > 92 µM | Potency [2] | Potency [3] | outcome [20] | outcome [5] | Potency [6] | outcome [9] | Potency [11] | outcome [12] | outcome [14] | activation [15] 7.92% and 6.33% | max response [16] 10.5% and -2.29% | Potency [17] | max response [18] 3.15% and -3.28%

Nc1ccccc1-c1ccccc1
inactive: Potency [1] > 92 µM | Potency [2] | outcome [20] | caspase-3 activation [4] 2.93% | outcome [5] | Potency [6] | Potency [7] | caspase-3 activation [8] 1.72% | outcome [9] | outcome [10] | Potency [11] | outcome [12] | Potency [13] | outcome [14] | activation [15] -0.114% | max response [16] 3.8% | Potency [17] | max response [18] 0.403%

FC(Cl)(Cl)Cl
inactive: Potency [19] | Potency [2] | outcome [20] | caspase-3 activation [4] -0.152% | outcome [5] | Potency [6] | Potency [7] | caspase-3 activation [8] -1.27% | outcome [9] | outcome [10] | Potency [11] | Potency [13] | outcome [14] | activation [15] -1.34% | max response [16] -1.1% | Potency [17]

Nc1ccc([N+](=O)[O-])cc1[N+](=O)[O-]
inactive: Potency [1] > 92 µM | Potency [19] | Potency [2] | Potency [3] | outcome [20] | caspase-3 activation [4] 1.67% | outcome [5] | Potency [6] | Potency [7] | caspase-3 activation [8] -0.459% | outcome [9] | outcome [10] | Potency [11] | Potency [13] | outcome [14] | activation [15] 0.484%

O=C(Cc1ccccc1)OCc1ccccc1
inactive: Potency [1] > 92 µM | Potency [2] | Potency [3] | outcome [20] | caspase-3 activation [4] 3.55% | outcome [5] | Potency [6] | Potency [7] | caspase-3 activation [8] 2.6% | outcome [10] | Potency [13] | outcome [14] | Potency [17] | max response [18] -0.53%

CCCCCC[N+](=O)[O-]
inactive: Potency [1] > 92 µM | Potency [2] | Potency [3] | outcome [20] | Potency [6] | Potency [7] | caspase-3 activation [8] -0.935% | outcome [9] | outcome [10] | Potency [11] | Potency [13] | outcome [14] | activation [15] 0.0869% | max response [16] 7.41% | Potency [17] | max response [18] 1.74%

C=C(Cl)CSC(=S)N(CC)CC
inactive: Potency [1] > 92 µM | Potency [3] | outcome [20] | caspase-3 activation [4] 1.37% | outcome [5] | Potency [6] | Potency [7] | caspase-3 activation [8] 0.963% | outcome [9] | outcome [10] | Potency [11] | outcome [12] | outcome [14] | activation [15] 0.101% | max response [16] 5.22% | Potency [17] | max response [18] 1.65%
